Test results as given in PubChem BioAssay (NCI).
The panel holds about 83,000 compounds, 20% with a hit somewhere; the sample as a whole holds those more often.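 Values shown are percent growth following 48 h exposure of cells in 96-well plates to a single concentration of compound; below 10 was considered active.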 A number with no mark means an inactive call. Active and inactive are the calls of the source.

Test system: KM12 colon
Assay: NCI-60 one-dose screen, 48 h (100 = growth as untreated, 0 = no growth, -100 = all killed)
Details: 10 µM unless noted
Description: Growth inhibition of the KM12 human tumor cell line is measured as a screen for anti-cancer activity. Cells are grown in 96 well plates and exposed to the test compound for 48 hours. Compounds are tested at a single concentration, which is 10^-5 M for most compounds. The reported endpoint is percent growth (GI% or GIPRCNT), where numbers from 0 - 100% represent growth inhibition, and numbers from -100% - 0 represent cell death. For example, a value of 40 represents 60% growth inhibition. A value of 0 means no net growth occurred over the course of the experiment. A value of -40 indicates 40% of cells at the beginning of the experiment died by the end of the experiment. A value of -100 means all cells are dead at the end of the experiment.
NCI-60 Human Tumor Cell Lines Screen was performed using the standard one-dose NCI protocol, which is described in more detail at https://dtp.cancer.gov/discovery_development/nci-60/default.htm.
Compounds with GIPRCNT values below 10 were considered active. Activity score was based on GIPRCNT using the following formula: […]
Score is 0 for GIPRCNT values of 100 or above, 50 for GIPRCNT values of 0, and 100 for GIPRCNT values of -100.

Row | SMILES | growth
1 | CCCCCCCCOC(=O)c1ccc(O)c(OC)c1 | 102%
2 | CCNNC(=O)[C@@H]1[C@H](c2cc(OC)c(OC)c(OC)c2)c2cc3c(cc2[C@H](O)[C@H]1CO)OCO3 | -5.82% (active)
3 | O=C(CN1CCOCC1)Nc1ccc2ncnc(Nc3ccc(OCc4cccc(F)c4)c(Cl)c3)c2c1 | 83.2%
4 | CN1CCN(CCCOc2ccc3ncnc(Nc4ccc(Oc5cccc(C(F)(F)F)c5)c(Cl)c4)c3c2)CC1 | -3.45% (active)
5 | COC(=O)Nc1nc2ccc(C(=O)c3cccc(I)c3)cc2[nH]1 | 7.58% (active)
6 | O=C(NCCN1CCOCC1)OCc1nc2nc(Cl)nc(N3CCOCC3)c2[nH]1 | 3.29% (active)
7 | Cc1[nH]c(C(=O)Nc2ccccc2OCc2cccc(C(=O)NCCN)c2)c(Cl)c1Cl | 64.1%
8 | CCOC(=O)N1CCN(CCCCl)CC1 | 105%
9 | COc1cc2nc(-c3ccc(C(F)(F)F)cc3)cc(OCCN3CCCC3)c2cc1OC | 93.7%
10 | COc1ccc(/C=C(/c2ccccc2)[N+](=O)[O-])cc1 | -36.2% (active)
11 | COc1cc(C2CC(c3cccc(Nc4ccncc4)c3)=NN2c2cc(Cl)cc(Cl)c2)cc(OC)c1OC (stereo not given) | -75.7% (active)
12 | CCCCCCc1nc2nc(Cl)c(Cl)nc2[nH]1 | 47.6%
13 | Fc1ccc(C2CC(c3cccc(Nc4ccncc4)c3)=NN2c2ccccc2)cc1 (stereo not given) | 8.85% (active)
14 | COc1cc(NCC(C)(O)CN(CC(C)C)CC(C)C)c2nc(C)ccc2c1 (stereo not given) | 63.2%
15 | O=S(=O)(c1ccc(N/N=C\c2ccccc2)cc1)c1ccc(N/N=C/c2ccccc2)cc1 | 66.9%
16 | O=c1[nH]nc(-c2ccc(Br)cc2)cc1Cc1ccc(O)cc1 | 108%
17 | CCCC1C(C(=O)OCC)=C(N)Oc2cc(O)ccc21 (stereo not given) | 98.2%
18 | O=C1OC(=O)C2C1CC=CC2c1ccccc1 (stereo not given) | 84.8%
19 | FCc1nc2nc(Cl)c(Cl)nc2[nH]1 | 104%
20 | O=C(Nc1cccc(Cl)c1)c1cc(Cl)ccc1O | 5.13% (active)

Row | SMILES | growth
21 | C/C(=C(/c1ccccc1)c1ccc(OCC(O)CN2CCOCC2)cc1)c1ccccc1 (stereo not given) | 63.6%
22 | C=CCn1c(SCC(=O)Nc2ccc(C(=O)/C=C/c3cc(OC)c(OC)c(OC)c3)cc2)nnc1-c1cc(-c2ccc(S(C)(=O)=O)cc2)nc2ccccc12 | 75.2%
23 | CC[C@H](CC[C@@H](C)[C@H]1CC[C@H]2[C@@H]3CC=C4C[C@@H](OCCc5nn[nH]n5)CC[C@]4(C)[C@H]3CC[C@]12C)C(C)C | 100%
24 | O=[N+]([O-])c1cccc(-c2nc(-c3ccc(Cl)cc3Cl)cn2-c2ccccc2)c1 | -64.4% (active)
25 | C=C(C)[C@H]1CC/C(C)=C/CC[C@]2(C)O[C@H]2CC/C(COC(=O)[C@@H](OC(C)=O)[C@H](NC(=O)c2ccccc2)c2ccccc2)=C\[C@@H]1O | 99.6%
26 | CCNC(=O)c1[nH]cc(-c2ccc(OC)cc2)c1-c1cc(OC)c(OC)c(OC)c1 | 22.1%
27 | COc1cccc(CCC(=O)c2cc3c(N)c(C(=O)Nc4cccc(Cl)c4C)sc3nc2C)c1 | 19.6%
28 | CC(=O)[C@@H]1CC[C@]2(C(N)=O)CC[C@]3(C)[C@H](CC[C@@H]4[C@@]5(C)CCC(=O)C(C)(C)[C@@H]5CC[C@]43C)[C@@H]12 | 100%
29 | NC(=O)C1(N2CCCCC2)CCN(CCCC(=O)c2ccc(F)cc2)CC1 | 15.8%
30 | COc1cc2nnn3c4ncccc4c(N=O)c3c2cc1OC | 87%
31 | COc1ccc(-n2cc(-c3cc(OC)c(OC)c(OC)c3)n(C(C)=O)c2=O)cc1 | 85%
32 | CCC(=O)c1ccc(O)c(OC)c1 | 113%
33 | CN1CCN(Cc2ccc(NC(=O)c3cncc(C#Cc4cnccc4C(F)(F)F)c3)cc2C(F)(F)F)CC1 | 20.8%
34 | COc1ccccc1OCC(=O)N1CCCCCC1 | 97.3%
35 | COc1cnccc1-c1nc2ccc3[nH]ncc3c2c2c1CCCC2 | 21.4%
36 | CS(=O)(=O)Nc1cc(-c2ccc3ncnc(Nc4ccc5[nH]ncc5c4)c3c2)cnc1Cl | 102%
37 | CC1=CC[C@@H]2CC[C@]3(C)[C@H](CC[C@@H]4[C@@]5(C)CCCNC(C)(C)[C@@H]5CC[C@]43C)[C@H]2[C@@H]1C | -53% (active)
38 | COc1cc(NCCCN(CC(C)C)C2CCCC2)c2ncccc2c1 | 93%
39 | C#CCNC(=O)[C@H](Cc1ccccc1)NC(=O)[C@]12CC[C@@H](C(=C)C)[C@@H]1[C@H]1CC[C@@H]3[C@@]4(C)Cc5c([nH]c6ccccc56)C(C)(C)[C@@H]4CC[C@@]3(C)[C@]1(C)CC2 | 103%
40 | ClCC1(Cn2cnc3c(Cl)nc(Cl)nc32)COC1 | 97.5%
